About 420 (28%) of roughly 1,500 compounds were called active. The list is a sample of the results. Values without a mark were called inactive. No stated cut-off is given here; in the data, active means inhibition above about 9.5%; inactive means the rest.

In PubChem BioAssay AID743201 (The Scripps Research Institute Molecular Screening Center, 2013) one finds inhibition data, which are given here for 63 compounds.

The nature of the experiment: cytotoxicity in LD9 cells, cytotoxicity control for cell surface PrPc inhibitor project, cell-based, luminescence, high throughput (AID 743201). Particulars: luminescence viability, at 13.8 µM, active compounds read high.
`CCCCCCCCCCCCn1ccc(=N)cc1`: the inhibition was 33.6% (active).

Turning to `Cc1ccc(CSc2ccc(S(=O)(=O)N3CCCCC3)cn2)cc1`, the inhibition was -3.1%.

For the compound `NC(=O)C1CCN(Cc2nc3c(Br)cc(Br)cc3c(=O)[nH]2)CC1`, the inhibition is -0.26%.

On to `CCCOc1ccc(C2C(C(=O)c3ccc(C)o3)=C(O)C(=O)N2CCCn2ccnc2)cc1` (stereo not drawn), for which the inhibition was -8.43%.

Turning to `COC(=O)CSc1nc(C2CC2)nc2ccccc12`, the inhibition is 2.09%.

`O=C(Nc1cccn(Cc2ccccc2Cl)c1=O)NC1CCCCC1`: the inhibition is -0.08%.

For `CC(=O)c1sc2nc(SCC(=O)N3CCCCC3)[nH]c(=O)c2c1C`, the inhibition was -4.99%.

As for `COc1cccc2sc3cc(NCC[C@@H]4CCCN4C)ccc3c(=O)c12`, the inhibition was 3.87%.

For `O=C1CCCC2=C1C(c1cccs1)n1nc(SCc3ccccc3)nc1N2` (stereo not drawn), the inhibition was -3.22%.

With `COc1ccc(NC(=O)COC(=O)CNC(=O)C2CCCCC2)cc1`, the inhibition was -1.65%.

Regarding `O=c1[nH]cccc1-c1nc2ccccc2n1Cc1ccc(Cl)cc1`, the inhibition was 18% (active).

As for `Cc1cccc(NC(=O)c2nc(S(=O)(=O)Cc3ccccc3)ncc2Cl)c1`, the inhibition is 88.2% (active).

Turning to `CC1(C)Cc2ccccc2-c2[nH]c(=S)[nH]c(=O)c21`, the inhibition was 0.24%.

As for `Cc1ccsc1C(=O)OCC(=O)Nc1cccc(F)c1`, the inhibition was -2.87%.

Consider `O=C(Cc1ccccc1)Nc1cccc(NC(=O)c2ccccc2)c1`, for which the inhibition was -4%.

Regarding `N#Cc1c(-c2cccs2)nc(SCC(=O)c2ccc(Br)cc2)[nH]c1=O`, the inhibition is -2.36%.

Regarding `N#Cc1ccc(OCC(=O)Nc2nc(-c3ccccn3)cs2)cc1`, the inhibition was 6.29%.

As to `Cc1cc2cc(CNC(=O)c3ccc(S(=O)(=O)N4CCOCC4)cc3)ccc2[nH]1`, the inhibition was -3.01%.

`CCOC(=O)c1c(-c2ccccc2)oc2cc(Br)c(O)cc12`: the inhibition was -6.88%.

Regarding `O=C(COC(=O)c1ccccc1SCC(=O)NC1CCCCC1)NC1CCCCC1`, the inhibition is -4.15%.

As for `COc1ccc(S(=O)(=O)N2CCOCC2)cc1NC(=O)CSc1ncnc2ccccc12`, the inhibition is -10%.

`CCc1nc(SCC(=O)NNC(=O)c2ccc(C)cc2)c2ccccc2n1`: the inhibition was -9.92%.

`COC(=O)Cc1[nH]n(-c2nc3ccccc3s2)c(=O)c1C(C)=Nc1ccc(OC)cc1`: the inhibition is -5.36%.

With `O=C(c1ccc(F)cc1)c1cn(Cc2ccc(F)cc2)c2cc3c(cc2c1=O)OCCO3`, the inhibition was 0.17%.

Turning to `CC(=O)N1c2ccc(S(=O)(=O)N3CCCC(C(=O)Nc4cccc(F)c4)C3)cc2CC1C` (stereo not drawn), the inhibition was 10.8% (active).

On to `O=C(Nc1ccc(C2CC2(Cl)Cl)cc1)c1cccc([N+](=O)[O-])c1` (stereo not drawn), for which the inhibition was 22.1% (active).

Turning to `Cc1sc2ncnc(SCC(=O)Nc3ccc(CN4CCCC4)cc3)c2c1C`, the inhibition was 4.39%.

`N#C/C=C1\Sc2ccccc2C(=O)N1CC(=O)N1CCN(S(=O)(=O)c2ccccc2)CC1`: the inhibition is -0.34%.

Consider `CCCc1nc(SCC(=O)Nc2ccc(S(=O)(=O)N(C)C)cc2)c2ccccc2n1`, for which the inhibition is 11.4% (active).

As for `CC(=O)N1CCCc2cc(S(=O)(=O)N3CCCC(C(=O)N4CCN(c5cccc(Cl)c5)CC4)C3)ccc21` (stereo not drawn), the inhibition is 24.1% (active).

On to `CCCCC(=O)NC(c1ccc(OC)c(OC)c1)c1ccc2cccnc2c1O` (stereo not drawn), for which the inhibition was 34.6% (active).

On to `Cc1cccc(CS(=O)(=O)c2ncc(Cl)c(C(=O)Nc3ccc(F)cc3)n2)c1`, for which the inhibition is 97.1% (active).

Regarding `Cc1ccnc(NC(=O)C2CCN(S(=O)(=O)c3c(C)c(C)cc(C)c3C)CC2)c1`, the inhibition was -5.26%.

For `COc1ccc(C(=O)Nc2nc(-c3ccc(S(=O)(=O)N4CCOCC4)cc3)cs2)cc1`, the inhibition was 24.7% (active).

Regarding `Fc1ccc2[nH]c3c(N4CCSCC4)ncnc3c2c1`, the inhibition was 49.1% (active).

With `CN1/C(=C\C(=O)c2oc3ccccc3c2N)C(C)(C)c2ccccc21`, the inhibition was 7.55%.

As for `CCC(C)(O)C(=O)OC1C(=O)OC2CC3C(C)=CC(=O)C(O)C3(C)C3C4(O)OCC23C1C(C)C4O` (stereo not drawn), the inhibition was 31.5% (active).

Turning to `Cc1ccc(CNC(=O)Nc2nnc([C@H]3C[C@H](O)[C@@H](CO)O3)s2)cc1`, the inhibition was -1.07%.

With `CCOC(=O)c1c(C)[nH]c(=S)c(C#N)c1-c1ccccc1`, the inhibition was -0.71%.

With `CC(=O)Nc1cccc(OCC(=O)/C=C2\N(C)c3ccccc3C2(C)C)c1`, the inhibition is 13.8% (active).

As to `Cc1ccc(Oc2cnn(-c3ccccc3)c(=O)c2Br)cc1`, the inhibition was -5.84%.

For the compound `CCc1c(C)nc2cc(-c3cccs3)[nH]n2c1=O`, the inhibition is -5.48%.

Consider `CN(C)CCNC(=O)c1ccc(Cl)c2cc3ccccc3nc12`, for which the inhibition was 62.4% (active).

`C=CCNC(=O)CSc1nc2scc(-c3ccco3)c2c(=O)n1CC=C`: the inhibition was -1.71%.

Regarding `COc1cc(-n2c(=S)[nH]c3ccc(C)cc3c2=O)c(Cl)cc1Cl`, the inhibition was -3.19%.

As to `O=C(/C=C/c1ccc([N+](=O)[O-])o1)NNC(=O)c1ccc(F)cc1`, the inhibition is 81% (active).

As for `CC(=O)N1CCCc2cc(S(=O)(=O)N3CCCC(C(=O)NCc4ccc(Cl)cc4)C3)ccc21` (stereo not drawn), the inhibition was 4.27%.

Turning to `FC(F)(F)c1cccc(NC(=S)OC2CCC23CCC(c2ccccc2)CC3)c1` (stereo not drawn), the inhibition was 6.03%.

In the case of `CC(=O)c1nc(N2C(=O)C3CC=C(C)CC3C2=O)sc1C` (stereo not drawn), the inhibition was -5.65%.

`CO[C@H]([C@H](C)/C=C/N(C)C=O)[C@@H](C)C(=O)CC[C@H](C)[C@H](O)[C@H](C)[C@H]1OC(=O)/C=C/C(C)=C/[C@H](O)[C@H](OC)C[C@@H]2C=CC[C@@H](C[C@H](OC)[C@@]3(CO3)[C@@H](OC)C[C@@H](OC)[C@@H]1C)O2`: the inhibition was 22.6% (active).

Turning to `Cc1cc2ccccc2n1CCNC(=O)COc1ccc2ccccc2c1`, the inhibition was 3.16%.

On to `COc1ccc2c(Cl)c(-c3nnco3)sc2c1`, for which the inhibition was 0.91%.

In the case of `O=C(NC(Nc1nc2ccc([N+](=O)[O-])cc2s1)(C(F)(F)F)C(F)(F)F)c1ccccc1`, the inhibition is 60.2% (active).

For `CCCCCCCCn1c2c(c(=N)c3c1CCC3)CCCC2`, the inhibition is 27.8% (active).

With `O=C(CC(O)(C(F)(F)F)C(F)(F)F)Nc1ccc(Cl)c(Cl)c1`, the inhibition is 59.4% (active).

As to `COc1ccc(OC)c(NC(=O)c2cc(-c3cc(F)ccc3OCC3CCCO3)n[nH]2)c1` (stereo not drawn), the inhibition was 6.36%.

For the compound `O=C(Nc1ccc(N2CCN(C(=O)c3ccccc3)CC2)c(Cl)c1)c1cccnc1`, the inhibition was 10.4% (active).

In the case of `Cc1[nH]n(-c2ccccc2)c(=O)c1/C=N/NC(=O)c1ccoc1C`, the inhibition is 21.3% (active).

For the compound `Cc1ccc(NC(=O)c2sc3nc(N)c(C#N)cc3c2N)cc1`, the inhibition was 14.7% (active).

With `Cn1c(=S)sc2ccc3ccccc3c21`, the inhibition was -9.96%.

Regarding `CCCCNc1c(-c2cccc(Sc3ccc(OC)cc3)c2)nc2ccccn12`, the inhibition is 17.3% (active).

`Cc1nc(/N=C(\N)NC(=O)NC2CCCCC2)nc2ccccc12`: the inhibition was 13.3% (active).

Turning to `O=C(Oc1ccccc1)Oc1ccc2c(c1)oc(=O)c1ccccc12`, the inhibition is -2.43%.

Broadly, the inhibition is the drop in the measured response relative to a control, in per cent.
